Structures are written as SMILES. About 79,000 compounds went through this panel and 15% of them were active in at least one assay; those are over-represented in the sample as a whole. Unmarked numbers belong to inactive results. Active and inactive are the calls of the source. Cut-off read from the data, not from the text of the source: active = growth inhibition above about 70%; inactive = the rest.

A short description of experiment [1]: NCI Yeast Anticancer Drug Screen. Data for the rad50 strain (AID 155).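 Note: 0% = growth of vehicle-only cultures of the same strain.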 Particulars: S. cerevisiae rad50 strain growth inhibition; at 50.0 µM; stronger effect = higher value. In a few lines: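 Relative growth inhibition (compound vs vehicle) was measured in yeast with a defined repair-gene alteration.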
Experiment [2] in a line: NCI Yeast Anticancer Drug Screen. Data for the mec2-1 strain (AID 157). As to conditions: S. cerevisiae mec2-1 strain, at 50.0 µM, stronger effect = higher value. In a few lines:
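Cells of the genetically defined mec2-1 yeast strain are incubated with test compound. Inhibition of growth is calculated against vehicle-treated controls.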

Experiment [3] can be described thus: NCI Yeast Anticancer Drug Screen. Data for the sgs1 mgt1 strain (AID 161).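 Note: 0% = growth of cultures given vehicle only.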 As to conditions: S. cerevisiae sgs1 mgt1 strain, at 50.0 µM, stronger effect = higher value. In a few lines:
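Inhibition of yeast growth, normalised to vehicle-treated controls, is reported for a strain bearing genetic alterations in DNA damage repair.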

Experiment [4] is described as follows: NCI Yeast Anticancer Drug Screen. Data for the cln2 rad14 strain (AID 165).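 Note: 0% = growth equal to vehicle treated cultures.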 As to conditions: S. cerevisiae cln2 rad14 strain, at 50.0 µM, stronger effect = higher value. Put shortly: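 The screen exposed genetically defined yeast (cln2 rad14) to test compounds and scored growth inhibition relative to vehicle-treated controls.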
Experiment [5] in a line: NCI Yeast Anticancer Drug Screen. Data for the bub3 strain (AID 167). Particulars: S. cerevisiae bub3 mutant strain, at 50.0 µM, stronger effect = higher value. Put shortly: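 Screening used yeast with an engineered genetic alteration affecting cell cycle control. Compound-exposed cultures were compared with vehicle cultures, and reduced growth was taken as inhibition.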
Experiment [6] is described as follows: NCI Yeast Anticancer Drug Screen. Data for the mlh1 rad18 strain (AID 175). As to conditions: S. cerevisiae mlh1 rad18 strain growth inhibition; at 50.0 µM; stronger effect = higher value. In a few lines:
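Compound-treated yeast growth, normalised to vehicle controls. Strain bears defined DNA repair mutations.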

Consider `Cc1ccc(N)c(C(O)(C(F)(F)F)C(F)(F)F)c1`, for which the growth inhibition in experiment [1] is -5.7%; in experiment [2], 1.5%; in experiment [3], 12.5%; in experiment [4], 15.6%; in experiment [5], 16.6%; in experiment [6], 16.6%.
As for `CC(C)CC(NC(c1ccccc1)P(=O)(O)O)C(=O)O` (stereo unspecified), the growth inhibition was -4.15% in experiment [1]; -13.2% in experiment [2]; -22.1% in experiment [3]; -9% in experiment [4]; -8.3% in experiment [5]; -27.1% in experiment [6].
For `NC(=S)N/N=C(\c1ccccc1)c1cccc2ccccc12`, the growth inhibition is 5.1% in experiment [1]; 50.7% in experiment [2]; 59% in experiment [3]; -35.3% in experiment [4]; 58.5% in experiment [5]; 33.5% in experiment [6].
Turning to `Cc1[nH]c2ccccc2c1C(c1ccccc1O)c1c(C)[nH]c2ccccc12`, the growth inhibition in experiment [1] is 20.6%; in experiment [2] it was 23.4%; in experiment [3] it was 14.2%; in experiment [4], 18.6%; in experiment [5], 13.2%; in experiment [6], 33.4%.
Regarding `CN(CCCO)CCCO`, the growth inhibition in experiment [1] was 5.9%; in experiment [2], -2.4%; in experiment [3], 0.7%; in experiment [4], 3.35%; in experiment [5], 1.85%; in experiment [6] it was -0.85%.
Turning to `CC(C)C1CC(C(C)C)C(O)C(C(C)C)C1` (stereo unspecified), the growth inhibition in experiment [1] was 11.8%; in experiment [2], 1.55%; in experiment [3], 6.6%; in experiment [4], -5.9%; in experiment [5] it was 5.45%; in experiment [6], 15.7%.
Take `CN(C)Cc1c(C(O)(c2ccccc2)c2ccccc2)cc2ccccc2c1Cl`: the growth inhibition in experiment [1] is -12.8%; in experiment [2], -15.3%; in experiment [3], -25.6%; in experiment [4] it was -3%; in experiment [5], 1.05%; in experiment [6] it was -10.4%.
As for `CN(C)CCC(CCN(C)C)=NOC(=O)c1ccccc1`, the growth inhibition in experiment [1] is -5.45%; in experiment [2], -20.2%; in experiment [3], 10.1%; in experiment [4], 8.55%; in experiment [5], 21.4%; in experiment [6] it was 15.6%.
In the case of `CCCC(O)(c1ccccc1)c1ccccc1`, the growth inhibition in experiment [1] is 5.4%; in experiment [2], 2.95%; in experiment [3], -2.95%; in experiment [4], -6.4%; in experiment [5], -4.5%; in experiment [6] it was 4.5%.
For `OC(C1COCO1)C1OCOC1C1COCO1` (stereo unspecified), the growth inhibition is 21.6% in experiment [1]; 9.45% in experiment [2]; 3.2% in experiment [3]; 3.55% in experiment [4]; -11.2% in experiment [5]; 6.15% in experiment [6].
Consider `COc1cc(OC)c(NC(=O)CC2SC(N)=NC2=O)cc1Cl` (stereo unspecified), for which the growth inhibition is 9.75% in experiment [1]; 6.85% in experiment [2]; 20.2% in experiment [3]; 11% in experiment [4]; 25.4% in experiment [5]; 20.6% in experiment [6].
With `CCOC(=O)C(c1ccccc1)C(C)c1ccccc1` (stereo unspecified), the growth inhibition in experiment [1] was -7.5%; in experiment [2], -0.4%; in experiment [3], 1.85%; in experiment [4], 1.9%; in experiment [5] it was -11.3%; in experiment [6], -12.2%.
With `C(=N/NC(=N/N=C/c1ccccc1)N/N=C/c1ccccc1)/c1ccccc1`, the growth inhibition in experiment [1] is 28.8%; in experiment [2], 23.1%; in experiment [3] it was 46.6%; in experiment [4], 28.3%; in experiment [5] it was 5.65%; in experiment [6], 24.1%.
Regarding `CCCCCC(C#N)CCC(C)=O` (stereo unspecified), the growth inhibition in experiment [1] is -6.7%; in experiment [2] it was -9.15%; in experiment [3], -9.3%; in experiment [4] it was -6.2%; in experiment [5], -0.95%; in experiment [6], -10%.
Consider `O=c1[nH]c2nc3ccccc3c(=O)n2/c1=C/c1ccc(Cl)cc1`, for which the growth inhibition in experiment [1] was -1.6%; in experiment [2] it was 18.2%; in experiment [3] it was 43.4%; in experiment [4], 29.6%; in experiment [5], 14.1%; in experiment [6], -17.2%.
`CCCN(CCC)S(=O)(=O)c1ccc(NC(=O)Oc2ccc([N+](=O)[O-])cc2)cc1`: the growth inhibition in experiment [1] is 42.5%; in experiment [2], 18.1%; in experiment [3], 33.5%; in experiment [4], 29.9%; in experiment [5], 5.85%; in experiment [6], 34.4%.
As for `CCCCCCCCCc1cc[n+](C2=C([O-])C3=C(C(=O)C2=O)C2c4ccccc4C3c3ccccc32)cc1`, the growth inhibition in experiment [1] is 43.8%; in experiment [2], 50.6%; in experiment [3] it was 80.5% (active); in experiment [4], 46%; in experiment [5], 53.9%; in experiment [6], 60.3%.
Turning to `O=S(=O)(c1ccccc1)N1N=C2c3ccccc3CCC[C@H]2C1c1ccccc1` (stereo partly specified), the growth inhibition in experiment [1] was 51.1%; in experiment [2], -16.4%; in experiment [3], -12.7%; in experiment [4], -49.7%; in experiment [5], 4.85%; in experiment [6], 4.85%.
Consider `NCCCOCCO`, for which the growth inhibition in experiment [1] is -2.9%; in experiment [2], -0.5%; in experiment [3], -8.4%; in experiment [4] it was 8.3%; in experiment [5], 16.4%; in experiment [6], 4.35%.
Regarding `O=C1/C(=C/c2ccc3c(c2)CCC3)Cc2cc3c(cc21)CCC3`, the growth inhibition in experiment [1] was -10%; in experiment [2], 11.7%; in experiment [3], -23.4%; in experiment [4] it was 21.4%; in experiment [5], -1.15%; in experiment [6], 4.75%.
Take `O=C(O)Cc1c(-c2ccc([N+](=O)[O-])cc2)c(=O)oc2cc(O)ccc12`: the growth inhibition in experiment [1] was 28.4%; in experiment [2], 4.15%; in experiment [3], 9%; in experiment [4] it was 20.1%; in experiment [5], 41%; in experiment [6], 11.7%.

Values taken from PubChem BioAssay (NCI).
